Experimental findings from PubChem BioAssay (NCI) are described below.

Assay [1] in a line: NCI Yeast Anticancer Drug Screen. Data for the rad50 strain (AID 155).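 Note: 0% = growth of vehicle-only cultures of the same strain.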 As to conditions: S. cerevisiae rad50 strain growth inhibition; at 50.0 µM; hits give high values. Put shortly:
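Genetically altered yeast (DNA repair pathway); compound treatment; growth inhibition vs vehicle ctrl.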

Assay [2] is described as follows: NCI Yeast Anticancer Drug Screen. Data for the mec2-1 strain (AID 157). The following applies: S. cerevisiae mec2-1 strain, at 50.0 µM, hits give high values. Put shortly:
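Each compound was tested on mec2-1 yeast, a strain altered in DNA damage repair or cell cycle control. Growth inhibition is reported relative to vehicle.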

A short description of assay [3]: NCI Yeast Anticancer Drug Screen. Data for the sgs1 mgt1 strain (AID 161).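 Note: 0% = growth of cultures given vehicle only.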 As to conditions: S. cerevisiae sgs1 mgt1 strain, at 50.0 µM, hits give high values. The method, boiled down: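 Test agents were incubated with a DNA-repair-mutant yeast strain. Growth was then read and compared against vehicle-treated controls.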
Assay [4] can be described thus: NCI Yeast Anticancer Drug Screen. Data for the cln2 rad14 strain (AID 165).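 Note: 0% = growth equal to vehicle treated cultures.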 As to conditions: S. cerevisiae cln2 rad14 strain, at 50.0 µM, hits give high values. The method, boiled down: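 Test compounds were added to cln2 rad14 yeast cultures; inhibition of growth was then determined by comparison with vehicle treatment.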
Assay [5] is described as follows: NCI Yeast Anticancer Drug Screen. Data for the bub3 strain (AID 167). The following applies: S. cerevisiae bub3 mutant strain, at 50.0 µM, hits give high values. Put shortly:
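Yeast carrying a defined mutation is treated with each compound, and growth is compared with that of vehicle-exposed cells to give inhibition.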

Assay [6] in a line: NCI Yeast Anticancer Drug Screen. Data for the mlh1 rad18 strain (AID 175). As to conditions: S. cerevisiae mlh1 rad18 strain growth inhibition; at 50.0 µM; hits give high values. The method, boiled down: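 Inhibition values reflect reduced growth of mutant yeast versus vehicle-treated controls following compound exposure; the mutations affect DNA damage repair.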

The panel holds about 79,000 compounds, 15% with a hit somewhere; the sample as a whole holds those more often. Values without a mark were called inactive. Calls of active or inactive are those of the source. Cut-off read from the data, not from the text of the source: active = growth inhibition above about 70%; inactive = the rest.

Turning to `Cc1cccc(NC(=O)c2ccc(Cl)cc2Cl)n1` (tested in a mixture with another compound), the growth inhibition in assay [1] is -2.95%; in assay [2], -7.05%; in assay [3], 3.45%; in assay [4], -25.6%; in assay [5], 4.05%; in assay [6], 20.9%.

Regarding `CCCCCCCCCCNC(=O)C(OC(C)=O)C(OC(C)=O)C(OC(C)=O)C(COC(C)=O)OC(C)=O` (centres undefined), the growth inhibition is 29.4% in assay [1]; 12.6% in assay [2]; 19.3% in assay [3]; 32.1% in assay [4]; 10.2% in assay [5]; 40.4% in assay [6].

`Clc1cccc2nc(-c3ccccn3)n(CCc3ccncc3)c12`: the growth inhibition is 90% (active) in assay [1]; 51.1% in assay [2]; 84.7% (active) in assay [3]; 60.6% in assay [4]; 74.7% (active) in assay [5]; 86.2% (active) in assay [6].

In the case of `O=C(/N=C/c1c(O)c2ccccc2oc1=O)NC1CCCCC1`, the growth inhibition was -16.1% in assay [1]; -9.2% in assay [2]; -25.9% in assay [3]; 0.65% in assay [4]; -17.6% in assay [5]; -5.8% in assay [6].

For `Brc1ncccn1`, the growth inhibition was 23.8% in assay [1]; -16.9% in assay [2]; 0.65% in assay [3]; 17.9% in assay [4]; 7.75% in assay [5]; 14.8% in assay [6].

Regarding `CC(=O)N(CN1C(=O)CCC1C(=O)O)c1ccccc1` (centres undefined), the growth inhibition was 20.1% in assay [1]; -0.55% in assay [2]; -8.5% in assay [3]; 1.55% in assay [4]; 0.7% in assay [5]; -31.3% in assay [6].

As for `BrC/C(=N\N1CCCCC1)c1ccc(Br)cc1`, the growth inhibition in assay [1] was 6.55%; in assay [2] it was -7.95%; in assay [3], -8.05%; in assay [4] it was 24.6%; in assay [5], 16.6%; in assay [6], 14%.

As to `CC(C)(C)C1=CC(=C(c2ccc(-c3c4nc(c(-c5ccc(C(=C6C=C(C(C)(C)C)C(=O)C(C(C)(C)C)=C6)c6cc(C(C)(C)C)c(O)c(C(C)(C)C)c6)cc5)c5ccc([nH]5)c(-c5ccc(C(=C6C=C(C(C)(C)C)C(=O)C(C(C)(C)C)=C6)c6cc(C(C)(C)C)c(O)c(C(C)(C)C)c6)cc5)c5nc(c(-c6ccc(C(=C7C=C(C(C)(C)C)C(=O)C(C(C)(C)C)=C7)c7cc(C(C)(C)C)c(O)c(C(C)(C)C)c7)cc6)c6ccc3[nH]6)C=C5)C=C4)cc2)c2cc(C(C)(C)C)c(O)c(C(C)(C)C)c2)C=C(C(C)(C)C)C1=O`, the growth inhibition is 4.7% in assay [1]; 2.6% in assay [2]; -1.75% in assay [3]; -38.6% in assay [4]; -3.9% in assay [5]; 14.4% in assay [6].

For `CCN(CC)CCOC(=O)c1ccc(NC(=O)Nc2ccccc2[N+](=O)[O-])cc1`, the growth inhibition in assay [1] is 19.4%; in assay [2] it was 5.5%; in assay [3], 19.1%; in assay [4], 16.6%; in assay [5], 15.6%; in assay [6], 14.8%.

Turning to `Cc1cc2c(=O)c3ccccc3[nH]c2c(C(N)=O)c1C`, the growth inhibition in assay [1] is 39.5%; in assay [2], 7.8%; in assay [3] it was 1.75%; in assay [4], -6.9%; in assay [5] it was -10.5%; in assay [6], 15.3%.

As for `Cc1ccc(S(=O)(=O)N/N=C2\CCC3CC2C3(C)C)cc1` (centres undefined), the growth inhibition in assay [1] is 1%; in assay [2], 2.05%; in assay [3], -14.2%; in assay [4], -20.1%; in assay [5], -6.05%; in assay [6], 5.95%.

For `O=[N+]([O-])c1ccc2c(c1)Sc1ccccc1N2`, the growth inhibition in assay [1] was -16.8%; in assay [2] it was -14.4%; in assay [3], -26.7%; in assay [4], -21.8%; in assay [5], -25.2%; in assay [6], -22.6%.

Turning to `Nc1c(Br)cc(Br)c2c1CCC2`, the growth inhibition in assay [1] is 10.6%; in assay [2], 5.9%; in assay [3], 10.6%; in assay [4], 1.4%; in assay [5] it was 8.8%; in assay [6] it was 15.8%.

As to `CC(C)COC(=O)c1ccc(C(C)C)cc1`, the growth inhibition in assay [1] is 9.35%; in assay [2], 8.8%; in assay [3], 4.6%; in assay [4], -9.8%; in assay [5], 5.1%; in assay [6], 4.45%.

In the case of `Cc1nc(Cl)c(Cl)c(Cl)n1`, the growth inhibition in assay [1] was 5%; in assay [2] it was -7.9%; in assay [3] it was -0.6%; in assay [4], 5.55%; in assay [5], -4%; in assay [6], -5.2%.

Take `c1ccc(CCc2ccccn2)nc1`: the growth inhibition was 22.9% in assay [1]; 0.8% in assay [2]; -13.6% in assay [3]; 7.2% in assay [4]; 9.5% in assay [5]; 1.45% in assay [6].

On to `O=C(C1C2C=CC(C2)C1C(=O)N1CCCCC1)N1CCCCC1` (centres undefined), for which the growth inhibition in assay [1] was 2.5%; in assay [2], 25.4%; in assay [3], 13.2%; in assay [4], -1.8%; in assay [5] it was 12.3%; in assay [6], 11.5%.

For the compound `CC(=O)Nc1ccc(S(=O)(=O)N=S(C)C)cc1`, the growth inhibition in assay [1] is -10.8%; in assay [2] it was -9.05%; in assay [3], -24.9%; in assay [4] it was -21.6%; in assay [5], -40%; in assay [6], 13.8%.

For `O=C(NC1(C(=O)Oc2ccc([N+](=O)[O-])cc2)CCCC1)OCc1ccccc1`, the growth inhibition in assay [1] was 7.25%; in assay [2] it was 20.2%; in assay [3], 26.1%; in assay [4], 8.85%; in assay [5], -1.7%; in assay [6], 28.9%.
